PubChem BioAssay (NCATS)
Results filed as inconclusive are left out. Entries that show only a call come without a potency. Activity calls are given as the source filed them. The call rests on the fitted dose curve; in most records, active means well fitted inhibition curve with a large enough effect; inconclusive means small, poorly fitted or top-dose-only effect; inactive means flat fitted curve, though single readings scatter.

biological target: Ubiquitin carboxyl-terminal hydrolase 1 (Homo sapiens) (UniProt O94782); experiment: Inhibitors of USP1/UAF1: Pilot qHTS (AID 504865); conditions: purified USP1/UAF1, Ub-rhodamine cleavage fluorescence; series mostly up to 114 µM; further: nearly all actives have a fitted effect of over 35% in size
Sequence (O94782 whole entry, looked up): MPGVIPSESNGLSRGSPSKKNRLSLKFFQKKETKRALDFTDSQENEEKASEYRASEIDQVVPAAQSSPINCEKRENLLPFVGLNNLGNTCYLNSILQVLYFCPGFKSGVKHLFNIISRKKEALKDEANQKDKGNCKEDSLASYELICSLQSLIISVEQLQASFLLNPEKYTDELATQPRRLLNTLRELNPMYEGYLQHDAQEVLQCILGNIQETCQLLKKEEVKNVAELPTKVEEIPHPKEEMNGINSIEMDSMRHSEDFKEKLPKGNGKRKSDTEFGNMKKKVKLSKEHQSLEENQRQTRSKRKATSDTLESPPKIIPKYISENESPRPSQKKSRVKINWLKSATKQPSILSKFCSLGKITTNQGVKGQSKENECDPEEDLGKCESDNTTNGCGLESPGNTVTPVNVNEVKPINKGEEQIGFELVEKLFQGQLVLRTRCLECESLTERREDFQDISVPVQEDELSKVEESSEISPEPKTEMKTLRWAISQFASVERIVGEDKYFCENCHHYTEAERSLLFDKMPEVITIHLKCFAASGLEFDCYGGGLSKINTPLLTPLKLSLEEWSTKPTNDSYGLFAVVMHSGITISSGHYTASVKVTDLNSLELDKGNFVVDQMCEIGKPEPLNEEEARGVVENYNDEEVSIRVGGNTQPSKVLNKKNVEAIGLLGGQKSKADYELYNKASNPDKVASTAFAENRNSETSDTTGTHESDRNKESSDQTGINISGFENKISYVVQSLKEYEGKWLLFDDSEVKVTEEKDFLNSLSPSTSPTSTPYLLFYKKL
How it was run: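 USP1/UAF1 complex at 1 nM preincubated 15 min at room temperature with compound, then Ub-Rho substrate added at 150 nM final. Fluorescence (480/540 nm) read kinetically in 50 mM HEPES pH 7.8, 0.5 mM EDTA, 1 mM TCEP, 0.1 mg/ml BSA, 0.01% Tween-20.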
Potency means the concentration at half of the fitted maximal effect.

SMILES | Potency
Cc1ccc(-c2nc3ccc(C)cn3c2CC(=O)N(C)C)cc1 | inactive
CN(C)CCc1ccc(O)cc1 | inactive
C#CCOC(C(=O)OCCN(C)C)(c1ccccc1)c1ccccc1 | inactive
C[C@]12C/C(=C/O)C(=O)C[C@@H]1CC[C@@H]1[C@@H]2CC[C@@]2(C)[C@H]1CC[C@]2(C)O | inactive
CCN(CC)CCN1C(=O)CN=C(c2ccccc2F)c2cc(Cl)ccc21 | inactive
NP(N)(=O)NC(=O)c1ccc(F)cc1 | inactive
O=[N+]([O-])c1cc([As](=O)(O)O)ccc1O | inactive
CC(C)NCC(O)c1ccccc1Cl (stereo not drawn) | inactive
Oc1cc(Cl)ccc1Oc1ccc(Cl)cc1Cl | inactive
CC(C)(C)NCC(O)c1cc(Cl)c(N)c(Cl)c1 (stereo not drawn) | inactive
CCC(C(N)=O)N1CCCC1=O (stereo not drawn) | inactive
O=P1(NCCCl)OCCCN1CCCl (stereo not drawn) | inactive
NCCc1cc(O)c(O)cc1O | 50.1 µM (active)
